Out of some 48,000 compounds screened, about 13,000 (27%) showed an effect of 50% or more. This is one part of the list.

This assay concerns Wolbachia pipientis. In words: Anti-Wolbachia Cell-Based Screen. It counts as functional. Also on record: scale not given: in the data most compounds retested in dose-response had high values. To be noted: 5 µM.
On to `CC(C)N1[C@H](Cn2cncn2)C[C@@H]2CNCC[C@@H]21.Cl.Cl`, for which the “Percent Effect” value is -6.101%.

For the molecule `CNC(=O)c1cn(C(C)(C)C)c2ncccc12`, the “Percent Effect” value was 127%.

For the molecule `CCc1nc(CN2CCCN(C(=O)Cc3cccs3)CC2)cs1`, the “Percent Effect” value is -3.679%.

Regarding `Cc1cc(CN2C[C@@H]3COC[C@]3(COCc3csc(C)n3)C2)no1.O=C(O)C(F)(F)F`, the “Percent Effect” value is -7.222%.

As for `COc1ccc(CCN)cc1-c1ccc(O)cc1`, the “Percent Effect” value is reported as -1.441%.

On to `c1ccc(COC[C@@]23CCC[C@@H]2CN(Cc2ccccn2)C3)nc1`, for which the “Percent Effect” value is listed as -0.5697%.

For `O=C1CSC(c2ccsc2)c2sccc2N1` (stereo not given), the “Percent Effect” value is 0.8024%.

Regarding `O=C(O)C(F)(F)F.O=C(O)C(F)(F)F.c1cncc(COC[C@@H]2CCC[C@]23CNCCO3)c1`, the “Percent Effect” value is listed as 101.8%.

With `O=C(N[C@H]1COC[C@@H]1N1CCCC1)c1csc(Cc2ccccc2)n1`, the “Percent Effect” value turned out to be 115.4%.

On to `CN1CCC(c2cncc(N(C)C)n2)CC1`, for which the “Percent Effect” value was determined as 94.73%.

Turning to `COCCN1C[C@H]2[C@@H](C1)N(C(=O)COc1ccccc1)CC[C@H]2OC`, the “Percent Effect” value is 0.3223%.

For `O=C(O)C(F)(F)F.O=C(O)C(F)(F)F.O=C1N(c2cncnc2)CCC12CCCN(Cc1ccccn1)C2` (stereo not given), the “Percent Effect” value is -2.82%.

`Cc1ccnc(OC[C@@]23CCO[C@@H]2CCN(C2CCC2)C3)n1.O=C(O)C(F)(F)F`: the “Percent Effect” value turned out to be -3.433%.

Turning to `O=C(O)C(F)(F)F.O=S1(=O)NCC2(CCNCC2)COc2ccccc21`, the “Percent Effect” value is on record as -6.327%.

On to `CCn1cc(CN2CCCN(C(=O)Cc3cccs3)CC2)cn1`, for which the “Percent Effect” value is given as -6.845%.

As to `CN1CCN(C[C@@H]2OC[C@H]3CN(Cc4ccncc4)CC[C@H]32)CC1`, the “Percent Effect” value turned out to be 117.8%.

`Cc1ccccc1CC(=O)N1C[C@@H](O)[C@H](N2CCOCC2)C1`: the “Percent Effect” value came to 153.4%.

Consider `NC(=O)CN1CCCN(C(=O)Cc2ccc3ccccc3c2)CC1`, for which the “Percent Effect” value is given as -1.177%.

For the molecule `CN1CCC(N(C)c2ccccc2CNCc2ccco2)CC1`, the “Percent Effect” value is recorded as 13.84%.

Regarding `CNC(=O)[C@H]1C[C@@H]2CN(C(=O)c3ccc(C)nc3)C[C@@H]2N1C`, the “Percent Effect” value worked out at -27.99%.

`Cc1cc(CN2C[C@H]3CCC[C@@]3(COCc3csc(C)n3)C2)no1.O=C(O)C(F)(F)F`: the “Percent Effect” value is on record as 6.371%.

For `CCNC(=O)NC[C@H]1C[C@@H]2CCN1C[C@@H]2c1cc(-c2cccs2)nn1C`, the “Percent Effect” value is reported as -4.515%.

Turning to `CC(C)NC(=O)CN1CCSC2(CCCCC2)C1`, the “Percent Effect” value is on record as -91.97%.

Turning to `CS(=O)(=O)N1CCC2(CCCN(Cc3ccccn3)C2)C1.O=C(O)C(F)(F)F.O=C(O)C(F)(F)F` (stereo not given), the “Percent Effect” value is on record as -1.492%.

Regarding `CCCSCC(=O)N1C[C@H]2CC[C@@H]1CN(Cc1cccnc1)C2`, the “Percent Effect” value is -15.35%.

As to `Cc1[nH]c2c(F)cccc2c1CC(=O)N1CCN(C2CCSCC2)CC1`, the “Percent Effect” value stood at -2.752%.

Consider `FC1(F)CCNCC12CCN(c1cccnc1)C2.O=C(O)C(F)(F)F.O=C(O)C(F)(F)F` (stereo not given), for which the “Percent Effect” value was -21.44%.

For `O=C(O)C(F)(F)F.O=C(O)C(F)(F)F.O=C(O)C(F)(F)F.O=C1N(c2cccnc2)CCC12CCCN(Cc1cccnc1)C2` (stereo not given), the “Percent Effect” value is recorded as -3.646%.

In the case of `CC(C)OC(=O)N1C[C@H]2CC[C@@H]1CN(Cc1cccnc1)C2`, the “Percent Effect” value was -10.82%.

For the molecule `N#Cc1ccc(S(=O)(=O)NCCn2ccnc2)cc1Cl`, the “Percent Effect” value was -8.716%.

On to `Cc1ncc(CC(=O)N2C[C@@H]3CC[C@H](C2)N(CC2CCC2)C3)c(=O)[nH]1`, for which the “Percent Effect” value is given as 1.908%.

In the case of `CC(C)(C)n1ncc2c1NC(=O)CSC2c1ccc2c(c1)OCCO2` (stereo not given), the “Percent Effect” value is on record as 117.6%.

As to `c1ccc(O[C@H]2CC[C@H]3[C@H]2OCCN3Cc2nccs2)nc1`, the “Percent Effect” value is given as -6.34%.

`COCC1CC2(CCN(c3ccccn3)CC2)CN1C(C)C.O=C(O)C(F)(F)F.O=C(O)C(F)(F)F` (stereo not given): the “Percent Effect” value turned out to be 104.7%.

Turning to `O=C(c1cccnc1)N1CCO[C@@H]2CNC[C@@H]21`, the “Percent Effect” value stood at 100.8%.

Take `Cc1ncsc1CN1CCO[C@H]2[C@H](Oc3ccccn3)CC[C@@H]21.O=C(O)C(F)(F)F.O=C(O)C(F)(F)F`: the “Percent Effect” value is -5.284%.

Turning to `CN(CCc1ccccc1)Cc1c(C2CC2)[nH]c2ncccc12`, the “Percent Effect” value is 128%.

Consider `CN(Cc1cc(C2CC2)on1)C(=O)CN1CC(c2ccccc2)CC1=O` (stereo not given), for which the “Percent Effect” value is on record as -9.848%.

Take `Cc1nc(CC(=O)N2CCN(Cc3ccc(C#N)cc3)CC2)cs1`: the “Percent Effect” value is -1.564%.

As for `CCNC(=O)c1cn(C(C)(C)C)c2ncccc12`, the “Percent Effect” value is given as 133.4%.

Consider `COCCn1cc(C(=O)Nc2nc3c(s2)CCC3)c2ccccc21`, for which the “Percent Effect” value stood at 108.8%.

In the case of `O=C(N1CCCO1)[C@@]12CCO[C@@H]1CCN(Cc1ccccn1)C2.O=C(O)C(F)(F)F.O=C(O)C(F)(F)F`, the “Percent Effect” value is reported as 114.4%.

In the case of `CC(Cn1ccnc1)NCc1n[nH]c2c1CCC2` (stereo not given), the “Percent Effect” value was -9.016%.

Turning to `COCC1CC2(CCN(c3ccc(C)nn3)CC2)CN1C(C)C.O=C(O)C(F)(F)F` (stereo not given), the “Percent Effect” value came out at 99.94%.

For `CCN(Cc1cccnc1)CC1CCCO1` (stereo not given), the “Percent Effect” value is given as -10.66%.

Regarding `Cc1ccccc1CC(=O)N1CCN(C2CCOC2=O)CC1` (stereo not given), the “Percent Effect” value is reported as 5.646%.

As for `CCCN1C[C@H]2CC[C@@H]1CN(C(=O)Cn1c(C)cc(C)nc1=O)C2`, the “Percent Effect” value is -4.771%.

Take `Cc1cc(NC2CC3(CCN(Cc4cscn4)C3)C2)ncn1` (stereo not given): the “Percent Effect” value turned out to be 115%.

Regarding `CCCn1cc(C(=O)NCCS(N)(=O)=O)c2ccccc21`, the “Percent Effect” value is recorded as 15.61%.

With `Cc1ccc(CN2C[C@H]3OC(=O)N(Cc4ccccn4)[C@H]3C2)o1`, the “Percent Effect” value is on record as 4.449%.

Turning to `c1cc(CN2CC[C@@H]3CN(c4cncnc4)C[C@@H]3C2)ccn1`, the “Percent Effect” value is reported as 100.2%.

On to `Cc1cccc(CN2C(=O)CCC23CCNCC3)n1.O=C(O)C(F)(F)F.O=C(O)C(F)(F)F`, for which the “Percent Effect” value turned out to be 115.6%.

Take `Cl.Cl.Cn1cc(C(=O)NCc2cncc3c2CCNC3)cn1`: the “Percent Effect” value was determined as 102.3%.

Turning to `CCC1CNCc2cc3c(OC)ccc(OC)c3nc2O1` (stereo not given), the “Percent Effect” value is given as 82.52%.

In the case of `Cc1cnc(N2CCN(C)c3ncccc3C2)nc1.O=C(O)C(F)(F)F`, the “Percent Effect” value is on record as 1.496%.

Values taken from ChEMBL document CHEMBL3988442, “University of Dundee, Small-Polar-MMV Screening Library” (2021).
